Test [1] relates to thyroid hormone receptor (rat, GH3 cells). Briefly: qHTS assay to identify small molecule agonists of the thyroid receptor (TR) signaling pathway (AID 743066; calls by dose curve). In general terms: Quantitative high-throughput screening tests each substance at several concentrations.
Test [2] concerns the target Estrogen receptor (Homo sapiens) (UniProt P03372). Briefly: qHTS assay to identify small molecule antagonists of the estrogen receptor alpha (ER-alpha) signaling pathway (AID 743069; active = well fitted curve in the direction sought with a large enough effect in the signal ratio in the repeat runs, not every such curve was filed as active; inconclusive = weak or mixed curves, or effect the other way; inactive = no such curve, though single readings can be large or run the other way; the % refers to the signal ratio; note: potency is the fitted concentration of half-maximal effect). In outline: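 Antagonist mode: compounds in DMSO were co-added with 17beta-estradiol to ER-alpha-bla HEK293 cells (2% charcoal-stripped serum) and left 18 h at 37C. Reporter inhibition was measured as FRET fluorescence after 2 h LiveBLAzer substrate at room temperature.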

Test [3] can be described thus: qHTS assay to identify small molecule antagonists of the estrogen receptor alpha (ER-alpha) signaling pathway - cell viability counter screen (AID 743074; calls by dose curve;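 note: HEK293 cells carrying ER-alpha-UAS-bla reporter stimulated with 17beta-estradiol; nearly all actives have a fitted effect of over 45% in size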; note: potency is the fitted concentration of half-maximal effect).
Test [4] has as its target Estrogen receptor (Homo sapiens) (UniProt P03372). Briefly: qHTS assay to identify small molecule agonists of the estrogen receptor alpha (ER-alpha) signaling pathway (AID 743075; calls by dose curve;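 note: HEK293 GripTite cells with ER-alpha and UAS-driven beta-lactamase reporter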; note: potency is the fitted concentration of half-maximal effect).
For test [5] the target is unchanged. As to the kind of experiment: qHTS assay to identify small molecule agonists of the estrogen receptor alpha (ER-alpha) signaling pathway using the BG1 cell line (AID 743079). Note: nearly all actives have a fitted effect of over 20% in size. Note: potency is the fitted concentration of half-maximal effect.
Test [6] in a line: qHTS assay to identify small molecule antagonists of the estrogen receptor alpha (ER-alpha) signaling pathway using the BG1 cell line (AID 743080; calls by dose curve; note: nearly all actives have a fitted effect of over 25% in size; note: potency is the fitted concentration of half-maximal effect). In outline: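 Antagonist mode: compounds in DMSO were pinned onto BG1-Luc-4E2 cells alongside 17beta-estradiol agonist, incubated 21.5 h, and ERE-driven luciferase measured with ONE-Glo. Cytotoxicity was multiplexed using CellTiter-Fluor fluorescence.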

Test [7] is described as follows: qHTS assay to identify small molecule antagonists of the estrogen receptor alpha (ER-alpha) signaling pathway using the BG1 cell line - cell viability counter screen (AID 743081).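 Note: compound given together with 17beta-estradiol as the ER stimulus; nearly all actives have a fitted effect of over 45% in size.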 Note: potency is the fitted concentration of half-maximal effect.
Test [8] addresses Aromatase (Homo sapiens) (UniProt P11511). Briefly: qHTS assay to identify aromatase inhibitors (AID 743083). Note: nearly all actives have a fitted effect of over 55% in size. Note: potency is the fitted concentration of half-maximal effect.
Test [9] in a line: qHTS assay to identify aromatase inhibitors - cell viability counter screen (AID 743084).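 Note: cells stimulated with testosterone during compound exposure; nearly all actives have a fitted effect of over 55% in size.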 Note: potency is the fitted concentration of half-maximal effect.
Test [10] addresses Aryl hydrocarbon receptor (Homo sapiens) (UniProt P35869). Briefly: qHTS assay to identify small molecule that activate the aryl hydrocarbon receptor (AhR) signaling pathway (AID 743085).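 For activation: HG2L7.5c1 human HepG2 liver cells with stably integrated DRE-driven firefly reporter; series mostly up to about 70 µM.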 Note: nearly all actives have a fitted effect of over 15% in size. Note: potency is the fitted concentration of half-maximal effect. In outline:
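Steps: seed HepG2-AhR-luc cells; allow 5 h at 37C; pin-transfer test compound or vehicle; incubate 24 h at 37C; add viability dye (30 min, 37C) and read fluorescence; add luciferase substrate (30 min, RT) and read luminescence.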

Test [11] is described as follows: qHTS assay to identify small molecule that activate the aryl hydrocarbon receptor (AhR) signaling pathway - cell viability counter screen (AID 743086). Note: nearly all actives have a fitted effect of over 45% in size. Note: potency is the fitted concentration of half-maximal effect. In outline: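 Cytotoxicity counter screen: CellTiter-Fluor signal (30 min, 37 C) in 4000 HepG2 cells/well carrying the DRE-luciferase reporter, following 24 h compound exposure at 37 C.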
Test [12] addresses Peroxisome proliferator-activated receptor gamma (Homo sapiens) (UniProt P37231). Briefly: qHTS assay to identify small molecule agonists of the peroxisome proliferator-activated receptor gamma (PPARg) signaling pathway (AID 743094; active = well fitted activation curve with a large enough effect in the signal ratio in the repeat runs, not every such curve was filed as active; inconclusive = weak or mixed curves, or effect the other way; inactive = no such curve, though single readings can be large or run the other way; the % refers to the signal ratio). In outline:
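Agonism was assessed in a beta-lactamase reporter system, HEK293H cells with a stably integrated UAS-bla construct under PPARg control; the 17 h treatment at 37C preceded a 1 h room-temperature FRET substrate read.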

Test [13] has the same target. Briefly: qHTS assay to identify small molecule antagonists of the peroxisome proliferator-activated receptor gamma (PPARg) signaling pathway (AID 743191; calls by dose curve; note: series mostly up to about 63 µM; nearly all actives have a fitted effect of over 30% in size). In outline:
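Beta-lactamase reporter under UAS control in HEK293H PPARg-bla cells; compound treatment 17 h at 37C. Read-out: fluorescence intensity after 1 h room-temperature incubation with LiveBLAzer B/G FRET substrate.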

Test [14] is described as follows: qHTS assay to identify small molecule antagonists of the peroxisome proliferator-activated receptor gamma (PPARg) signaling pathway - cell viability counter screen (AID 743194). Note: nearly all actives have a fitted effect of over 55% in size. Note: potency is the fitted concentration of half-maximal effect. In outline:
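Viability was measured as CellTiter-Glo luminescence in GeneBLAzer PPARg UAS-bla HEK293H cells. These cells had been exposed 17 h at 37 C to compounds together with rosiglitazone at 50 nM final, with the beta-lactamase readout taken in the same wells.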

A short description of test [15]: qHTS assay for small molecule agonists of the antioxidant response element (ARE) signaling pathway (AID 743202; active = well fitted activation curve with a large enough effect in the signal ratio in the repeat runs, not every such curve was filed as active; inconclusive = weak or mixed curves, or effect the other way; inactive = no such curve, though single readings can be large or run the other way; the % refers to the signal ratio; note: potency is the fitted concentration of half-maximal effect). In outline:
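After 16 hours of compound treatment at 37 C, HepG2 cells with a stably integrated ARE-driven beta-lactamase reporter were loaded 2 hours at room temperature with LiveBLAzer B/G FRET substrate and fluorescence intensity measured.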

The nature of test [16]: qHTS assay for small molecule agonists of the antioxidant response element (ARE) signaling pathway - cell viability counter screen (AID 743203; calls by dose curve; note: nearly all actives have a fitted effect of over 55% in size; note: potency is the fitted concentration of half-maximal effect). In short, it runs like this:
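ATP content via CellTiter-Glo luminescence served as the viability measure. Cells: ARE-bla HepG2, 2,000 per well. Exposure: 16 hrs, 37C/5% CO2.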

Test [17] can be described thus: qHTS assay for small molecule activators of the heat shock response signaling pathway - cell viability counter screen (AID 743209). Note: nearly all actives have a fitted effect of over 50% in size. Note: potency is the fitted concentration of half-maximal effect. In short, it runs like this:
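Compounds dissolved in DMSO were added to overnight-plated HSE-bla HeLa cells and left 5 h at 37 C. Cell viability was quantified by luminescence using CellTiter-Glo.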

Test [18] can be described thus: qHTS assay for small molecule activators of the heat shock response signaling pathway (AID 743210; active = well fitted activation curve with a large enough effect in the signal ratio in the repeat runs, with a control signal flat, not every such curve was filed as active; inconclusive = weak or mixed curves; the % refers to the signal ratio; note: series mostly up to about 63 µM). In short, it runs like this: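 Compound exposure lasted 5 h at 37 C in HeLa cells carrying a heat-shock-element-driven beta-lactamase reporter. Read-out: fluorescence intensity after 2.5 h room-temperature loading with LiveBLAzer B/G FRET substrate.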
The nature of test [19]: qHTS assay to identify small molecule agonists of the peroxisome proliferator-activated receptor delta (PPARd) signaling pathway - cell viability counter screen (AID 743211). Note: nearly all actives have a fitted effect of over 55% in size. Note: potency is the fitted concentration of half-maximal effect. In outline: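 Viability of GeneBLAzer PPARd UAS-bla HEK293H cells was assessed after 17 h compound incubation at 37C, using CellTiter-Glo reagent added after the reporter read and luminescence recorded 30 min later.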

“And” between values parts separate entries of the source, which are not always exact repeats. Equal entries are not always repeated. The source holds several records for some structures; these can differ, active in one and inactive in another. The source made the active and inactive calls. Unless noted, calls come from the whole dose curve; as a rule, active = well fitted curve in the direction sought with a large enough effect in the repeat runs; inconclusive = weak or mixed curves; inactive = no such curve, though single readings can be large; an effect the other way counts as inactive or inconclusive.

Sequence of Aromatase (Homo sapiens) (P11511 whole entry, looked up): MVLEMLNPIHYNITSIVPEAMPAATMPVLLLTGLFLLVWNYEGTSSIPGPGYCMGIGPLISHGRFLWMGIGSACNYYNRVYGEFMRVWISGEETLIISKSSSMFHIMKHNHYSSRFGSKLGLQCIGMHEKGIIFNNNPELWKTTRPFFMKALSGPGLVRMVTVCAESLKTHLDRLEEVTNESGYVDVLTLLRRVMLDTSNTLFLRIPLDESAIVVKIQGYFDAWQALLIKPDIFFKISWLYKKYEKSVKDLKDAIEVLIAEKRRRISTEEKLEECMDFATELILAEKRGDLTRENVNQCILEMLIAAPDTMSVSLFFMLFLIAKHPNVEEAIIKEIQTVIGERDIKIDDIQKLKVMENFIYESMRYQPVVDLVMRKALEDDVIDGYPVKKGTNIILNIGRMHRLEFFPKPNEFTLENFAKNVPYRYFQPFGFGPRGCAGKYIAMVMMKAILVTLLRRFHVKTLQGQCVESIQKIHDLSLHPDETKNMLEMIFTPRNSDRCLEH
Sequence of Aryl hydrocarbon receptor (Homo sapiens) (P35869 whole entry, looked up): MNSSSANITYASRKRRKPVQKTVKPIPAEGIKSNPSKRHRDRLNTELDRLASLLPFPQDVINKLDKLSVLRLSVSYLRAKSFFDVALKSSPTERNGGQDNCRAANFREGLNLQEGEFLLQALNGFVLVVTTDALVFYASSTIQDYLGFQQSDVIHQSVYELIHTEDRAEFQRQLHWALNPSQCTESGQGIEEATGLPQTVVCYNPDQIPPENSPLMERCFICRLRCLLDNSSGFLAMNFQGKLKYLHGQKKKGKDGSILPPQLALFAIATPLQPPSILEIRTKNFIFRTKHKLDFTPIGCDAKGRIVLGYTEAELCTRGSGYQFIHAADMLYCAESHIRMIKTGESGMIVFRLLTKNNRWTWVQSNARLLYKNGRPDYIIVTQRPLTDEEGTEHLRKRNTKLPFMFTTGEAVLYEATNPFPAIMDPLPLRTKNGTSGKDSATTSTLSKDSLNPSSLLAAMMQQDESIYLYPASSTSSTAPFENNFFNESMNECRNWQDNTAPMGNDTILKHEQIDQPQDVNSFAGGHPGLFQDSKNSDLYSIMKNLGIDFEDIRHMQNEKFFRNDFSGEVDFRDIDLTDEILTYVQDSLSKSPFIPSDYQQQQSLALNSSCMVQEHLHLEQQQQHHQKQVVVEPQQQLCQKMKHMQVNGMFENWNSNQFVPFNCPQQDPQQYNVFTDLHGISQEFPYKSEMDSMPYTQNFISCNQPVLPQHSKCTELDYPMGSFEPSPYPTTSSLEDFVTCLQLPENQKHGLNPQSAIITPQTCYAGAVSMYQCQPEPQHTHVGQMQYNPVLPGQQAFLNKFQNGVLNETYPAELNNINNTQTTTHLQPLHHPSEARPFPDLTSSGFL
Sequence of Peroxisome proliferator-activated receptor gamma (Homo sapiens) (P37231 whole entry, looked up): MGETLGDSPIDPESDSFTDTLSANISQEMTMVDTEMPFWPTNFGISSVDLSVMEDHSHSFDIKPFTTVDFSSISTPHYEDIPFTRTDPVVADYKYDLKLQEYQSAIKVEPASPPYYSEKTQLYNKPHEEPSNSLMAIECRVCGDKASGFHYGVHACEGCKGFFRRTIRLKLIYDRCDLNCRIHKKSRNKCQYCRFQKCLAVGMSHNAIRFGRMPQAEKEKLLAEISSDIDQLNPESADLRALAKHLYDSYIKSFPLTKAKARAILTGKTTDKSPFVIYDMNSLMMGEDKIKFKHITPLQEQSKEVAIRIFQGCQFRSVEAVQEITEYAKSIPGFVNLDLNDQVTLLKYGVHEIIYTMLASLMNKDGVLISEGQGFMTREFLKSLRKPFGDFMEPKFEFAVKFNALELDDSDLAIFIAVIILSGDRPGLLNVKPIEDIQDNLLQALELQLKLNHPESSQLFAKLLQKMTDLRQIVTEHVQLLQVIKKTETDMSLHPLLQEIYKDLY
Sequence of Estrogen receptor (Homo sapiens) (P03372 whole entry, looked up): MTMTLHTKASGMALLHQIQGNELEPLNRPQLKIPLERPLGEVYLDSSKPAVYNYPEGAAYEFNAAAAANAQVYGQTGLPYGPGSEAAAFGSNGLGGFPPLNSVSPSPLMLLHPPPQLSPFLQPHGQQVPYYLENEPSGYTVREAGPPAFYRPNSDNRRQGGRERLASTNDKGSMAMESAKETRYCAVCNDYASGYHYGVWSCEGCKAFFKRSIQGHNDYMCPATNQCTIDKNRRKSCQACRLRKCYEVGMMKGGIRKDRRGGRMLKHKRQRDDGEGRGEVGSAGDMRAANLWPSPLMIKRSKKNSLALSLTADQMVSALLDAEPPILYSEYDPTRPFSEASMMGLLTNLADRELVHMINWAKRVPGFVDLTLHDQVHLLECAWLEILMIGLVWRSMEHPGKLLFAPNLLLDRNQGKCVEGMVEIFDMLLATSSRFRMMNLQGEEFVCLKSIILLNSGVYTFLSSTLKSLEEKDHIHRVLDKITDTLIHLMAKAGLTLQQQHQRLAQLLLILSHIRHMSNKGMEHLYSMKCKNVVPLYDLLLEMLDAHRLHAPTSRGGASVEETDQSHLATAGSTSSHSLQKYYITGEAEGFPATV

Turning to `O=C(O)CP(=O)(O)O`, the Potency entry in test [1], in test [2], in test [3], in test [4], in test [5] and in test [6] was “inactive” each time. Further, the Potency result in test [7], in [8], in [9], in test [10], in test [11] and in [12] was “inactive” throughout. The Potency entry in test [13], in test [14], in [15], in test [16], in [17] and in test [18] was “inactive” in each case. The Potency entry in [19] was “inactive”.
Consider `Nc1cc(Cl)c(-c2cc(Cl)c(N)cc2Cl)cc1Cl`, for which the Potency result in test [1], in test [4], in test [7] and in test [11] was “inactive” in each case. Besides, the Potency was 1.55 µM [inconclusive] (active) and 19.5 µM [inconclusive] (active) in test [2]; 48.9 µM (active) and 24.5 µM (active) in test [3]; 54.4 µM (active) and 54.5 µM (active) in test [6]; 12.2 µM (active) and 15.4 µM (active) in test [8]; 48.5 µM (active) in [9]; 48.9 µM (active) and 17.4 µM (active) in [14]. The Potency in test [16] was 61.1 µM (active) and 21.7 µM (active); in test [17] it was 24.5 µM (active); in test [19], 48.9 µM (active) and 43.6 µM (active).
As for `O=C(Oc1ccccc1)c1ccccc1O`, the Potency entry in test [1], in test [2], in [3], in test [4], in test [5] and in [6] was “inactive” throughout. Besides, the Potency entry in test [7], in test [8], in test [9], in [10], in [11] and in test [12] was “inactive” throughout. Moreover, the Potency entry in test [14], in test [15], in test [16], in test [17], in test [18] and in [19] was “inactive” throughout.
Turning to `O=C(O[C@@H]1Cc2c(O)cc(O)cc2O[C@@H]1c1cc(O)c(O)c(O)c1)c1cc(O)c(O)c(O)c1`, the Potency entry in [1], in [2], in [3], in [4], in test [5] and in test [6] was “inactive” in each case. The Potency entry in [7], in [8], in test [10], in test [12], in test [14] and in [16] was “inactive” throughout. In addition, the Potency entry in test [17], in test [18] and in test [19] was “inactive” in each case. For the same compound, the Potency in test [9] is 30.7 µM (active) and 46.8 µM (active); in [11], 34.4 µM (active) and 41.7 µM (active).
Turning to `CCCOC(=O)c1cc(O)c(O)c(O)c1`, the Potency entry in test [1], in [3], in test [6], in test [7], in [8] and in [11] was “inactive” in each case. For the same compound, the Potency entry in test [12], in [14], in test [16], in test [17], in [18] and in test [19] was “inactive” in each case. In addition, the Potency is 9.52 µM [inconclusive] (active) and 19.4 µM [inconclusive] (active) and 61.6 µM [inconclusive] (active) in test [4]; 26.6 µM (active) and inactive in [5]; 4.22 µM (active) and inactive in [10]; 15.3 µM (active) in test [15].
In the case of `CCCCCCCCCCCCCCCCCl`, the Potency entry in test [1], in test [2], in test [3], in test [4], in [5] and in [6] was “inactive” throughout. Further, the Potency entry in test [7], in test [8], in test [9], in test [11], in test [12] and in [13] was “inactive” each time. In addition, the Potency result in test [14], in [15], in test [16], in test [17], in test [18] and in [19] was “inactive” throughout.
As for `CCCCN(CCO)CCCC`, the Potency entry in test [1], in test [2], in test [3], in [4], in test [5] and in [6] was “inactive” in each case. The Potency entry in test [7], in test [8], in test [9], in test [10], in test [11] and in test [12] was “inactive” in each case. Further, the Potency entry in [13], in test [14], in [15], in [16], in test [17] and in test [18] was “inactive” throughout. In test [19], the Potency entry is “inactive”.
Regarding `NC(=Nc1ccccc1)Nc1ccccc1`, the Potency result in test [1], in test [2], in test [3], in test [4], in test [9] and in [12] was “inactive” throughout. Also, the Potency entry in test [14], in test [17], in test [18] and in test [19] was “inactive” in each case. The Potency was 21.1 µM (active) in test [8]; “inactive and 19.3 µM (active)” in test [10]; 6.11 µM (active) in test [11]; 13.3 µM (active) in [15].
On to `CC(=O)C1=C(C)[C@@H]2C[C@@]3(C1)[C@H](C)CC[C@H]3C2(C)C`, for which the Potency entry in [1], in test [2], in [3], in test [4], in test [5] and in [6] was “inactive” in each case. The Potency result in test [7], in test [8], in [9], in test [10], in test [11] and in [12] was “inactive” throughout. In addition, the Potency entry in [14], in test [15], in test [16], in [17], in test [18] and in [19] was “inactive” in each case.
Take `Oc1c(Cl)cc(Cl)cc1Sc1cc(Cl)cc(Cl)c1O`: the Potency entry in test [1], in [4], in [7], in test [10], in test [11] and in test [18] was “inactive” in each case. The Potency in [2] was 6.93 µM [inconclusive] (active) and 1.77 µM [inconclusive] (active); in test [3], 21.9 µM (active) and 44.4 µM (active) and 27.5 µM (active); in test [6], 26.6 µM (active) and 48.6 µM (active); in [8], 21.1 µM (active) and 15.4 µM (active) and 17.5 µM (active); in test [17], 43.8 µM (active) and 49 µM (active) and inactive.
Take `CCCCCCCCCCCCc1ccccc1O`: the Potency result in [1], in test [10] and in test [11] was “inactive” each time. The Potency in [3] was 48.3 µM (active) and 49 µM (active); in test [4], 13.6 µM [inconclusive] (active) and 3.89 µM [inconclusive] (active); in test [5], 956 nM (active) and 1.93 µM (active); in test [7], 67.7 µM (active); in [8] it was 30.2 µM (active) and 27.3 µM (active); in [9], 30.2 µM (active) and 54.5 µM (active). Moreover, the Potency in test [14] was 48.3 µM (active) and 17.4 µM (active); in test [16], 60.3 µM (active) and 43.3 µM (active); in test [17], 17.2 µM (active) and 24.5 µM (active); in test [19], 13.6 µM (active) and 34.7 µM (active).
